Consider 16 molecules from PubChem BioAssay (Tox21).

The structures appear in SMILES notation. Activity calls are given as the source filed them. A call without a number means that no potency is given here. Calls come from the whole dose curve.

Sequence of Acetylcholinesterase (Homo sapiens) (P22303 whole entry, looked up): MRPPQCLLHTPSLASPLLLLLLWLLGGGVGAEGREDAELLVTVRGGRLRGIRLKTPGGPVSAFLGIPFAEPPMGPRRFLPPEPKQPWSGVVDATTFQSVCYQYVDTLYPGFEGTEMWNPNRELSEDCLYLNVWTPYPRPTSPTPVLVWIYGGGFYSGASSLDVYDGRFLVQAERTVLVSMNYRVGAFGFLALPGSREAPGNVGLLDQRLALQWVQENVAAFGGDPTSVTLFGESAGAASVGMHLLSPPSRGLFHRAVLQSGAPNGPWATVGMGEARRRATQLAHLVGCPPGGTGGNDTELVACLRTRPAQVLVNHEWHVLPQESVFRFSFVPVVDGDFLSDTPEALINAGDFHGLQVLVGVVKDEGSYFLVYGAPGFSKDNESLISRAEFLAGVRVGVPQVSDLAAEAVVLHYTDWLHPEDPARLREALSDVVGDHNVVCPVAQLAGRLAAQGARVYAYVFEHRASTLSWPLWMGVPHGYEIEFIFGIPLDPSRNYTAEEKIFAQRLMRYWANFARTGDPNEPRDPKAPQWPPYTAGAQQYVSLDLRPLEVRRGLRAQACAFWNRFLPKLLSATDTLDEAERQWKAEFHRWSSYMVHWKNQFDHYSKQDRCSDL

This assay has as its target Acetylcholinesterase (Homo sapiens) (UniProt P22303). The assay is described as follows: Acetylcholinesterase (AChE) small molecule antagonists: enzyme-based qHTS assay (AID 1347397). Note: nearly all actives have a fitted effect of over 55% in size. The note with it: Potency: AChE enzyme activity inhibition; series mostly up to 115 µM. An outline of the steps: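 rhAChE 50 mU/mL (dispensed) + cpd or DMSO, 30 min RT; add DTNB/acetylthiocholine cocktail, 10 min RT; colorimetric thiocholine readout. qHTS, 1536-well format.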
Turning to `C[N+](C)(C)Cc1ccccc1`, the Potency result is “inactive”. For `C[C@]12CCC(=O)C=C1CC[C@@H]1[C@@H]2CC[C@]2(C)C(=O)CC[C@@H]12`, the Potency entry is “inactive”. For `O=c1nc(O)n(Cl)c(=O)n1Cl` the value was “inactive”; for `O=C(O)c1nc(Cl)ccc1Cl`, “inactive”; for `CCCCCCCCCCCC(=O)O`, “inactive”.

Regarding `O=C(O)C(Cl)Cl`, the Potency entry is “inactive”. Then `CCCCCCCCCCCCOS(=O)(=O)O`, with “inactive”; and `O=C(O)COc1ccc(Cl)cc1Cl`, with “inactive”.

For `COCC(=O)N(c1c(C)cccc1C)C(C)C(=O)OC` (stereo unspecified), the Potency entry was “inactive”. Turning to `COP(=O)(OC)OC=C(Cl)Cl`, the Potency entry is “inactive”. For `Nc1ccc(-c2ccc(N)cc2)cc1` the value was “inactive”.

On to `OCCOc1ccccc1`, for which the Potency entry was “inactive”.

Consider `CCn1cc[n+](C)c1C`, for which the Potency entry was “inactive”.

Consider `O=[N+]([O-])c1ccccc1O`, for which the Potency entry was “inactive”. Then `CNC`, with “inactive”. For `Cc1cc(-c2ccc(N)c(C)c2)ccc1N` the value was “inactive”.
